Compounds without any hit were thinned out: in the full panel of roughly 79,000, 15% have a hit. Calls of active or inactive are those of the source. Cut-off read from the data, not from the text of the source: active = growth inhibition above about 70%; inactive = the rest.
Experiments:
[1] = NCI Yeast Anticancer Drug Screen. Data for the rad52 strain (AID 147);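 note: 0% = growth of vehicle-treated control cultures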; details: S. cerevisiae rad52 mutant growth inhibition, stronger effect = higher value
Summary of the method: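 Here a repair-compromised yeast strain receives each compound; its growth is then quantified and normalised to vehicle-only controls.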

[2] = NCI Yeast Anticancer Drug Screen. Data for the wt1 strain (AID 149);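 note: 0% = growth of vehicle-treated wt1 cultures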; details: S. cerevisiae wt1 strain (SPY 50644) growth inhibition, stronger effect = higher value
Summary of the method: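 Readout: yeast growth inhibition, normalised to vehicle controls, in the wt1 strain exposed to test compounds.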

[3] = NCI Yeast Anticancer Drug Screen. Data for the rad50EPP+ strain (AID 151);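 note: 0% = growth of vehicle-treated control cultures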; details: S. cerevisiae rad50 mutant strain, stronger effect = higher value
Summary of the method: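 Read-out is yeast growth inhibition relative to vehicle; cells used were the rad50EPP+ strain.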

[4] = NCI Yeast Anticancer Drug Screen. Data for the rad50 strain (AID 155);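 note: 0% = growth of vehicle-only cultures of the same strain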; details: S. cerevisiae rad50 strain growth inhibition, stronger effect = higher value
Summary of the method: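 Compounds were tested on a yeast strain with an engineered DNA damage repair alteration; the reported value is growth inhibition normalised to vehicle treatment.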

[5] = NCI Yeast Anticancer Drug Screen. Data for the mec2-1 strain (AID 157); details: S. cerevisiae mec2-1 strain, stronger effect = higher value
Summary of the method: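 Using mec2-1 yeast: add compound, measure growth, express inhibition versus vehicle-treated cultures.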

[6] = NCI Yeast Anticancer Drug Screen. Data for the rad14 strain (AID 159);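 note: 0% = growth of vehicle-treated control cultures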; details: S. cerevisiae rad14 strain growth inhibition, stronger effect = higher value
Summary of the method: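 Compound-treated yeast with a defined DNA-repair lesion; growth inhibition normalised to vehicle-treated cultures.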

[7] = NCI Yeast Anticancer Drug Screen. Data for the sgs1 mgt1 strain (AID 161);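 note: 0% = growth of cultures given vehicle only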; details: S. cerevisiae sgs1 mgt1 strain, stronger effect = higher value
Summary of the method: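 Compounds are added to genetically altered yeast, and growth is compared with cultures given vehicle alone to give percent inhibition.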

[8] = NCI Yeast Anticancer Drug Screen. Data for the CLN2oe strain (AID 163);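 note: 0% = growth of vehicle-only control cultures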; details: S. cerevisiae CLN2oe strain, stronger effect = higher value
Summary of the method: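 Whole-cell yeast growth assay. A strain engineered for altered cell-cycle control received compound, and inhibition relative to vehicle-treated cultures was recorded.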

[9] = NCI Yeast Anticancer Drug Screen. Data for the cln2 rad14 strain (AID 165);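 note: 0% = growth equal to vehicle treated cultures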; details: S. cerevisiae cln2 rad14 strain, stronger effect = higher value
Summary of the method: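 Yeast strain cln2 rad14, bearing defects in cell cycle control and DNA repair, serves as the test system; values reflect growth inhibition compared with vehicle.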

[10] = NCI Yeast Anticancer Drug Screen. Data for the bub3 strain (AID 167); details: S. cerevisiae bub3 mutant strain, stronger effect = higher value
Summary of the method: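 Growth of a checkpoint-deficient yeast mutant is measured after compound exposure. Values represent inhibition relative to vehicle.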

[11] = NCI Yeast Anticancer Drug Screen. Data for the wt2 strain (AID 169);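 note: 0% = growth of vehicle-treated yeast cultures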; details: S. cerevisiae wt2 strain growth inhibition, stronger effect = higher value
Summary of the method: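 Treated yeast vs. vehicle-treated yeast: growth inhibition determined.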

[12] = NCI Yeast Anticancer Drug Screen. Data for the mlh1 strain (AID 171);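 note: 0% = growth of vehicle-treated control cultures of the same strain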; details: S. cerevisiae mlh1 strain growth inhibition, stronger effect = higher value
Summary of the method: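 A yeast strain with a defined genetic lesion serves as the test organism. Cultures receive compound or vehicle, and growth is measured.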

[13] = NCI Yeast Anticancer Drug Screen. Data for the sgs1 strain (AID 173);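 note: 0% = growth of vehicle-only control cultures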; details: S. cerevisiae sgs1 mutant, stronger effect = higher value
Summary of the method: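 A genetically defined yeast mutant is incubated with the test compound, and its growth is compared to that of the same strain given vehicle.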

[14] = NCI Yeast Anticancer Drug Screen. Data for the mlh1 rad18 strain (AID 175); details: S. cerevisiae mlh1 rad18 strain growth inhibition, stronger effect = higher value
Summary of the method: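 Steps: expose repair-defective yeast to compound; measure growth; express inhibition against vehicle-treated controls.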

[15] = NCI Yeast Anticancer Drug Screen. Data for the rad18 strain (AID 177); details: S. cerevisiae rad18 mutant growth inhibition, stronger effect = higher value
Summary of the method: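 Measured value is growth inhibition of a yeast strain bearing a DNA repair alteration, referenced to vehicle-treated cells.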

[16] = at 5.0 µM (retest, dose inferred, filed as 0.5)
[17] = at 50.0 µM (retest, dose inferred, filed as 5.0)

Measured: growth inhibition

CCCCCC#CCOC(=O)C(=[N+]=[N-])P(=O)(c1ccccc1)c1ccccc1
inactive: [1]; at 1.2 µM 7% | [1]; at 3.7 µM 16% | [1]; at 11.0 µM 7% | [1]; at 33.0 µM 10% | [2]; at 1.2 µM 3% | [2]; at 3.7 µM -2% | [2]; at 11.0 µM 3% | [2]; at 33.0 µM -2% | [3]; at 1.2 µM 21% | [3]; at 3.7 µM 13% | [3]; at 11.0 µM 26% | [3]; at 33.0 µM 14% | [3]; at 100.0 µM 6% | [4]; at 1.2 µM 14% | [4]; at 3.7 µM 21% | [4]; [16] -6% | [4]; at 11.0 µM 13% | [4]; at 33.0 µM 13% | [5]; at 1.2 µM 11% | [5]; at 3.7 µM 7% | [5]; [16] -6% | [5]; at 11.0 µM -3% | [5]; at 33.0 µM -4% | [6]; at 1.2 µM -11% | [6]; at 3.7 µM -6% | [6]; at 11.0 µM -9% | [6]; at 33.0 µM -6% | [7]; [16] 8% | [7]; [17] 46% | [8]; at 1.2 µM 7% | [8]; at 3.7 µM 5% | [8]; at 11.0 µM 9% | [8]; at 33.0 µM -1% | [9]; [16] 37% | [10]; at 1.2 µM 1% | [10]; at 3.7 µM 0% | [10]; [16] 8% | [10]; at 11.0 µM -23% | [10]; at 33.0 µM -23% | [11]; at 1.2 µM 4% | [11]; at 3.7 µM 10% | [11]; at 11.0 µM 5% | [11]; at 33.0 µM 5% | [12]; at 1.2 µM 28% | [12]; at 3.7 µM 23% | [12]; at 11.0 µM 26% | [12]; at 33.0 µM 20% | [13]; at 1.2 µM 17% | [13]; at 3.7 µM 21% | [13]; at 11.0 µM 15% | [13]; at 33.0 µM 16% | [14]; [16] 22% | [15]; at 1.2 µM 7% | [15]; at 3.7 µM 8% | [15]; at 11.0 µM 7% | [15]; at 33.0 µM 14%
active: [1]; at 100.0 µM 96% | [2]; at 100.0 µM 96% | [4]; [17] 94% | [4]; at 50.0 µM 87.8% | [4]; at 100.0 µM 95% | [5]; [17] 97% | [5]; at 50.0 µM 90.5% | [5]; at 100.0 µM 95% | [6]; at 100.0 µM 94% | [7]; at 50.0 µM 90.8% | [8]; at 100.0 µM 96% | [9]; [17] 96% | [9]; at 50.0 µM 86.7% | [10]; [17] 95% | [10]; at 50.0 µM 89.3% | [10]; at 100.0 µM 95% | [11]; at 100.0 µM 97% | [12]; at 100.0 µM 97% | [13]; at 100.0 µM 98% | [14]; [17] 96% | [14]; at 50.0 µM 87% | [15]; at 100.0 µM 96%

Source: PubChem BioAssay (NCI)
